Values without a mark were called inactive.

In the experiment the test system is Caenorhabditis elegans dauer (daf-2(e1370)). Kind of experiment: proportion of mobile C. elegans dauer larvae relative to DMSO control (fraction of DMSO control); higher = more viable, less nematicidal, active = 0.63 or less; extreme values may be limits of the assay. Conditions: 60 µM; 5 days; temperature: 20 °C. The protocol:
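DODA library (846 commercial 1,3,4- and 1,2,4-oxadiazole compounds plus commercial nematicide controls) screened at a single dose of 60 µM (0.6% DMSO) in 96-well plates, two biological replicates. Read-outs: C. elegans N2 L1 survival/reproduction score at day 6, 20 °C (0: 0-10 worms, 1: 11-20, 2: 21-50, 3: >50, 4: overgrown/starved). C. elegans daf-2 dauer, D. dipsaci and M. hapla J2 mobility at day 5, 20 °C, and P. penetrans mobility at day 5, 20 °C, each relative to DMSO controls. M. hapla egg hatching at day 12, 25 °C, relative to the mean of 8 DMSO wells on the same plate.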
Consider `CCc1nnc(NC(=O)CSc2nnc(-c3ccc(Cl)cc3Cl)o2)s1`, for which the “proportion of mobile C. elegans dauer larvae” value (“proportion” for short) is 1.

For `CC(=O)Nc1cccc(-c2nnc(SCc3ccccc3)o2)c1`, the “proportion” value was 1.

Consider `Cc1cccc(-c2noc(-c3ccc(Cl)cc3)n2)c1`, for which the “proportion” value was 1.

On to `COc1ccc(CCC(=O)Nc2ccc(-c3noc(-c4ccccc4C)n3)cc2)cc1`, for which the “proportion” value was 1.

Regarding `COc1ccccc1-c1noc(-c2ccccc2)n1`, the “proportion” value is 1.

With `O=C(Nc1ccc(-c2noc(-c3ccccn3)n2)cc1)c1cccc(Cl)c1`, the “proportion” value was 1.

Regarding `Cc1ccc(-c2noc(CSc3nc4ccccc4[nH]3)n2)cc1`, the “proportion” value is 1.

As for `CCC(=O)Nc1ccccc1-c1nc(-c2cccnc2)no1`, the “proportion” value is 1.

For `COc1cccc(-c2noc(-c3ccc(Cl)cc3)n2)c1`, the “proportion” value is 0.562 (active).

Take `COc1ccc(-c2noc(-c3ccc(C)cc3)n2)cc1`: the “proportion” value was 1.

`Clc1ccc(-c2noc(COc3ccccc3Cl)n2)cc1`: the “proportion” value is 1.

With `Cc1cccc(-c2noc(-c3cccc(Cl)c3)n2)c1`, the “proportion” value was 1.

Consider `O=C(CSc1nnc(-c2cc3ccccc3o2)o1)NC1CC1`, for which the “proportion” value was 1.

For `CCc1ccc(NC(=O)CSc2nnc(-c3ccc(Cl)cc3Cl)o2)cc1`, the “proportion” value was 1.

With `Cc1cccc(OCc2nc(-c3ccccc3)no2)c1`, the “proportion” value is 1.

Turning to `CCOc1ccc(-c2noc(-c3ccncc3)n2)cc1OC`, the “proportion” value is 1.

On to `COc1ccccc1OCc1nc(-c2ccc(Br)cc2)no1`, for which the “proportion” value is 1.

With `Brc1ccc(-c2noc(COc3ccc4c(c3)OCO4)n2)cc1`, the “proportion” value was 1.

Turning to `Cc1cc(NC(=O)CSc2nnc(-c3ccc(Cl)cc3Cl)o2)no1`, the “proportion” value is 1.

Turning to `COc1cccc(-c2nc(-c3ccc(Cl)cc3)no2)c1`, the “proportion” value is 1.

Take `CCOc1cc(C#N)ccc1OCc1nc(-c2cccs2)no1`: the “proportion” value is 1.

As for `O=C(Nc1ccc(-c2noc(-c3ccc(Cl)cc3)n2)cc1)c1ccco1`, the “proportion” value was 1.

On to `CCn1c(SCc2ccc(OC)cc2)nnc1-c1ccco1`, for which the “proportion” value is 1.

On to `Cc1cccc(-c2noc(-c3ccccc3Br)n2)c1`, for which the “proportion” value is 1.

With `Cc1csc(NC(=O)CSc2nnc(-c3ccccc3Cl)o2)n1`, the “proportion” value is 1.

For `CCOc1ccccc1-c1nc(-c2ccc(Cl)cc2)no1`, the “proportion” value was 1.

As for `Clc1ccc(-c2noc(-c3ccc4c(c3)OCCO4)n2)cc1`, the “proportion” value is 1.

For the compound `Cc1cccc(-c2noc(-c3ccc(C)cc3Cl)n2)c1`, the “proportion” value is 1.

`O=S(=O)(CCC(F)=C(F)F)c1ncc(Cl)s1` [fluensulfone]: the “proportion” value was 1.

Take `Cc1ccccc1CSc1nnc(-c2ccco2)o1`: the “proportion” value is 0.5 (active).

Turning to `Cc1cccc(-c2noc(COc3ccc(Br)cc3)n2)c1`, the “proportion” value was 1.

Consider `O=C(CSc1nnc(-c2ccc(Br)cc2)o1)OCc1ccccc1`, for which the “proportion” value was 1.

Take `Cc1cc(OCc2nc(-c3ccccn3)no2)ccc1Cl`: the “proportion” value was 1.

Take `Clc1ccc(-c2noc(-c3ccncc3)n2)cc1`: the “proportion” value was 1.

Regarding `Cc1ccc(-c2noc(-c3ccc(C)cc3Cl)n2)cc1`, the “proportion” value was 1.

`CC(=O)Nc1ccc(NC(=O)c2ccccc2-c2nc(-c3ccccc3Cl)no2)cc1`: the “proportion” value was 1.

Regarding `Cc1ccc(-c2noc(-c3cccc(C)c3)n2)cc1`, the “proportion” value is 0.557 (active).

On to `O=C(CSc1nnc(-c2ccc(Br)cc2)o1)Nc1ccc2ccccc2c1`, for which the “proportion” value was 1.

Turning to `c1ccc(COc2cccc(-c3nc(-c4ccccn4)no3)c2)cc1`, the “proportion” value is 1.

In the case of `COc1ccc(-c2nnc(SCC(=O)Nc3ccc(C)cc3Br)o2)cc1`, the “proportion” value is 1.

The values above are taken from the supplement of paper PMC11219838.
